Reference: the supplement of paper PMC9477273

tested on: DRIVER-selected RNA biosensor (aptazyme) pool; assay: maximum fold change of ribozyme cleavage across biosensor pool versus no-compound control; higher = stronger biosensor response (ligand inhibits cleavage); settings: 10 µM
In short: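 A pool of 1,730 ribozyme biosensors, resynthesized on an array, was transcribed with T7 at 37°C for 15–30 min in 9 mM rNTPs, with one compound present at a final 10 µM (added from a 10x DMSO stock). Reverse transcription followed at 50°C, and the cleaved and uncleaved products were PCR-barcoded and counted by Illumina sequencing. The reported fold change of cleavage is the highest value across all biosensors, taken as the ratio of cleaved:uncleaved read fractions relative to a no-compound condition and corrected with reference sequences.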

Structure (SMILES)	maximum fold change
O=C(CCNC(=O)Cn1cnc2sc3c(c2c1=O)CCCC3)NCC1CCCO1 (stereo not given)	3.04
CC(=O)N1N=C(c2c(-c3ccccc3)c3cc(Cl)ccc3[nH]c2=O)CC1c1ccco1 (stereo not given)	6.87
COCCN1C(=O)c2[nH]nc(-c3ccccc3O)c2C1c1ccccc1 (stereo not given)	3.01
CC1=C(c2ccc(C)cc2)S(=O)(=O)N=C1NCCCN1CCc2ccccc2C1	3.69
Cc1ccc(-c2noc(CCC(=O)N3CCN(Cc4ccccc4)CC3)n2)cc1	3.6
Cc1ccc(C)c(Cn2c(C)c(CNCc3ccc(Cl)cc3)c(C(=O)O)c2C)c1	2.54
CCOc1ccc(/C=C2\SC(N3CC(C)OC(C)C3)=NC2=O)cc1 (stereo not given)	2.08
CC(C)CN(CC(C)C)c1nnc(NC(=O)NCc2ccco2)s1	2.36
CCN1CCCC1CNC(=O)CS(=O)(=O)Cc1nc(-c2ccc(C)cc2)oc1C (stereo not given)	2.2
CC(C)COc1ccc(-c2nn(-c3ccccc3)cc2CO)cc1	3.19
COCCNC(=O)C1c2ccccc2C(=O)N(CCOC)C1c1c[nH]c2ccccc12 (stereo not given)	2.7
COCCNC(=S)NCc1ccc2[nH]c(C)cc2c1	2.32
CC(NC(=O)C1CCC(CNS(=O)(=O)c2ccccc2)CC1)c1ccccc1 (stereo not given)	2.1
Cc1ccccc1-c1nc(CS(=O)(=O)CC(=O)N2CCN(Cc3ccccc3)CC2)c(C)o1	3.66
Cc1cc(C)cc(-n2c(C)cc(/C=C3\C(=N)N4N=C(N5CCOCC5)SC4=NC3=O)c2C)c1	4.19
COc1ccc(-c2nn(C)c3sc(C(=O)N4CCC(C#N)CC4)cc23)cc1OC	7.42
N#C/C(=Cc1c(Oc2ccc(cc2)Br)nc2n(c1=O)cccc2)/C(=O)N1CCOCC1	4.23
CCOC(=O)N1CCN(c2cnn(-c3nc4ccccc4s3)c(=O)c2Cl)CC1	3.21
C=Cc1ccc(Cn2c(C(=O)O)c(CNCc3ccco3)c3ccc(C)cc32)cc1	2.45
Cc1oc(-c2ccccc2F)nc1CS(=O)(=O)CC(=O)N1CCC(Cc2ccccc2)CC1	4.04
Cc1ccccc1-c1nnc(SCC(=O)N2CCC(C)CC2)o1	1.91
c1sc2c(c1CN1CCC3(CC1)OCCO3)CCCC2	2.61
O=c1oc2cc(O)ccc2c2ccccc12	2.57
CC1=[N+](CCCS(=O)(=O)O)SC2C=CC(Cl)=CC12 (stereo not given)	1.77
Cc1c(CNC2CCCc3ccccc32)c(C(=O)O)c(C)n1Cc1ccc(F)cc1 (stereo not given)	2.39
Cc1ccc2nc(/C(C#N)=C\c3ccc[nH]3)[nH]c2c1	4.98
COc1cccc(-c2cc(C(=O)NC3CCCc4ccccc43)[nH]n2)c1 (stereo not given)	1.96
CC(=Cc1ccccc1)/C=C1N=C(/C=C/c2ccccc2)OC/1=O	2.27
O=C(Cn1ncn2nc(-c3cccs3)cc2c1=O)N1CCN(c2ccccn2)CC1	3.03
N/C(=N\OC(=O)N1CCOCC1)c1ccccn1	2.1
